# Laboratory results reported in the supplement of paper PMC8728848.
# Shown is part of a subset that was picked to be rich in the strongest signals.
# Key:
# Assay in all cases: glycan array binding signal (z-score within array); higher = stronger binding
# Conditions in all cases: glycan notation: IUPAC condensed, linker removed
# Fuc(a1-2)Gal = target: Fuc(a1-2)Gal
# Method in brief: (§1)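 From the Consortium for Functional Glycomics database, 3228 arrays were curated, keeping only those whose protein sequence was available. Binding is given as a within-array Z-score averaged across arrays sharing a protein sequence and across linkers. Negative Z-scores can be read as non-binding.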
# [1] = target: Fuc(a1-2)Gal(b1-3)[Fuc(a1-4)]GlcNAc(b1-2)Man(a1-3)[Fuc(a1-2)Gal(b1-3)[Fuc(a1-4)]GlcNAc(b1-2)Man(a1-6)]Man(b1-4)GlcNAc(b1-4)GlcNAc
# Method in brief: as §1
# [2] = target: Fuc(a1-2)Gal(b1-3)[Fuc(a1-4)]GlcNAc(b1-3)[Gal(b1-4)GlcNAc(b1-6)]Gal(b1-4)Glc
# Method in brief: as §1
# [3] = target: Fuc(a1-2)Gal(b1-4)[Fuc(a1-3)]GlcNAc(b1-2)[Fuc(a1-2)Gal(b1-4)[Fuc(a1-3)]GlcNAc(b1-4)]Man(a1-3)[Fuc(a1-2)Gal(b1-4)[Fuc(a1-3)]GlcNAc(b1-2)Man(a1-6)]Man(b1-4)GlcNAc(b1-4)GlcNAc
# Method in brief: as §1
# [4] = target: Fuc(a1-2)Gal(b1-4)[Fuc(a1-3)]GlcNAc(b1-3)GalNAc
# Method in brief: as §1
# [5] = target: Fuc(a1-2)Gal6S(b1-4)Glc6S
# Method in brief: as §1
# Fuc(a1-3)GlcNAc = target: Fuc(a1-3)GlcNAc
# Method in brief: as §1
# [6] = target: Fuc(a1-3)[Gal(b1-4)]GlcNAc
# Method in brief: as §1
# [7] = target: Fuc(a1-3)[Gal(b1-4)]GlcNAc(b1-6)GalNAc
# Method in brief: as §1
# [8] = target: Fuc(a1-3)[Gal(b1-4)]GlcNAc(b1-6)[Gal(b1-3)GlcNAc(b1-3)]Gal(b1-4)Glc
# Method in brief: as §1
# Gal(a1-3)Gal(b1-4)GlcNAc = target: Gal(a1-3)Gal(b1-4)GlcNAc
# Method in brief: as §1
# [9] = target: Gal(b1-3)GalNAc(a1-3)[Fuc(a1-2)]Gal(b1-4)GlcNAc
# Method in brief: as §1
# [10] = target: Gal(b1-3)GlcNAc(b1-3)Gal(b1-4)Glc
# Method in brief: as §1
# [11] = target: Gal(b1-3)[Neu5Ac(a2-6)]GalNAc
# Method in brief: as §1
# Gal(b1-4)Glc6S = target: Gal(b1-4)Glc6S
# Method in brief: as §1
# Gal(b1-4)GlcNAc = target: Gal(b1-4)GlcNAc
# Method in brief: as §1
# Gal(b1-4)GlcNAc(b1-2)Man = target: Gal(b1-4)GlcNAc(b1-2)Man
# Method in brief: as §1
# [12] = target: Gal(b1-4)GlcNAc(b1-3)Gal(b1-4)[Fuc(a1-3)GlcNAc(b1-6)]Gal(b1-4)Glc
# Method in brief: as §1
# Gal3S(b1-4)Glc6S = target: Gal3S(b1-4)Glc6S
# Method in brief: as §1
# Gal3S6S(b1-4)GlcNAc = target: Gal3S6S(b1-4)GlcNAc
# Method in brief: as §1
# Gal4S6S(b1-4)GlcNAc = target: Gal4S6S(b1-4)GlcNAc
# Method in brief: as §1
# GalNAc(b1-3)Gal = target: GalNAc(b1-3)Gal
# Method in brief: as §1
# [13] = target: GalNAc(b1-4)GlcNAc(b1-2)Man(a1-3)[GalNAc(b1-4)GlcNAc(b1-2)Man(a1-6)]Man(b1-4)GlcNAc(b1-4)GlcNAc
# Method in brief: as §1
# [14] = target: GlcNAc(a1-4)Gal(b1-4)GlcNAc(b1-3)Gal(b1-4)[Fuc(a1-3)]GlcNAc(b1-3)Gal(b1-4)[Fuc(a1-3)]GlcNAc
# Method in brief: as §1
# [15] = target: GlcNAc(a1-6)Gal(b1-4)GlcNAc
# Method in brief: as §1
# [16] = target: GlcNAc(b1-2)[GlcNAc(b1-6)]Man(a1-6)[GlcNAc(b1-2)Man(a1-3)]Man(b1-4)GlcNAc(b1-4)GlcNAc
# Method in brief: as §1
# Man(b1-4)GlcNAc = target: Man(b1-4)GlcNAc
# Method in brief: as §1
# [17] = target: Neu5Ac(a2-3)Gal(b1-3)[Fuc(a1-4)]GlcNAc(b1-3)Gal(b1-3)[Fuc(a1-4)]GlcNAc
# Method in brief: as §1
# [18] = target: Neu5Ac(a2-3)Gal(b1-4)GlcNAc(b1-3)Gal(b1-4)GlcNAc
# Method in brief: as §1
# [19] = target: Neu5Ac(a2-3)Gal(b1-4)GlcNAc(b1-3)Gal(b1-4)[Fuc(a1-3)]GlcNAc
# Method in brief: as §1
binder,measurement,setting,value
"Protectin (Homo sapiens), P13987 (protein) MGIQGGSVLFGLLLVLAVFCHSGHSLQCYNCPNPTADCKTAVNCSSDFDACLITKAGLQVYNKCWKFEHCNFNDVTTRLRENELTYYCCKKDLCNFNEQLENGGTSLSEKTVLLLVTPFLAAAWSLHP",glycan array binding signal (z-score),Fuc(a1-2)Gal,-0.701
same,glycan array binding signal (z-score),[1],3.68
same,glycan array binding signal (z-score),[2],-0.784
same,glycan array binding signal (z-score),[3],2.73
same,glycan array binding signal (z-score),[4],3.6
same,glycan array binding signal (z-score),[5],-0.108
same,glycan array binding signal (z-score),Fuc(a1-3)GlcNAc,-0.062
same,glycan array binding signal (z-score),[6],0.55
same,glycan array binding signal (z-score),[7],2.63
same,glycan array binding signal (z-score),[8],-0.354
same,glycan array binding signal (z-score),Gal(a1-3)Gal(b1-4)GlcNAc,1.53
same,glycan array binding signal (z-score),[9],-0.989
same,glycan array binding signal (z-score),[10],2.77
same,glycan array binding signal (z-score),[11],0.383
same,glycan array binding signal (z-score),Gal(b1-4)Glc6S,0.209
same,glycan array binding signal (z-score),Gal(b1-4)GlcNAc,0.172
same,glycan array binding signal (z-score),Gal(b1-4)GlcNAc(b1-2)Man,0.267
same,glycan array binding signal (z-score),[12],-0.518
same,glycan array binding signal (z-score),Gal3S(b1-4)Glc6S,-0.411
same,glycan array binding signal (z-score),Gal3S6S(b1-4)GlcNAc,-0.261
same,glycan array binding signal (z-score),Gal4S6S(b1-4)GlcNAc,0.014
same,glycan array binding signal (z-score),GalNAc(b1-3)Gal,-1.36
same,glycan array binding signal (z-score),[13],2.58
same,glycan array binding signal (z-score),[14],6.43
same,glycan array binding signal (z-score),[15],-0.166
same,glycan array binding signal (z-score),[16],-0.347
same,glycan array binding signal (z-score),Man(b1-4)GlcNAc,-0.439
same,glycan array binding signal (z-score),[17],3.13
same,glycan array binding signal (z-score),[18],0.462
same,glycan array binding signal (z-score),[19],0.647
